In PubChem BioAssay AID602475 (National Center for Advancing Translational Sciences (NCATS), 2012):
Results filed as inconclusive are left out. Calls of active or inactive are those of the source. Calls come from the whole dose curve; as a rule, active = well fitted inhibition curve with a large enough effect; inconclusive = small, poorly fitted or top-dose-only effect; inactive = no such curve, though single readings can be large or run the other way.

target: Luciferin 4-monooxygenase (Photinus pyralis) (UniProt P08659); experiment: FLuc inhibitory activity for the follow-up compounds in a biochemical assay with an in-house formulation of detection reagent; conditions: purified FLuc, luminescence; series mostly up to 25.6 µM; activity change, negative = inhibition: at the top concentration
From the text: NCGC Assay Overview: Firefly (Photinus pyralis) luciferase is one of the most commonly used transcriptional reporters. It is considered one of the more dynamically responsive reporters - that is, responsive to changes in reporter transcription - as it requires no post-translational modifications and is enzymatically active directly after protein synthesis (Wood, 1998). With no endogenous expression in mammalian cells and without the requirement of external excitation, it offers very little background signal, thus generally providing excellent signal to background for most assays. Previous profiling work to determine the prevalence of compounds that affect FLuc enzymatic activity (PubChem AID 411) identified that ~3% of the MLSMR library (then at ~72K) inhibited FLuc (Auld et al., 2008). […] Of the compounds identified in this profile that inhibited FLuc, 151 compounds were selected for further analysis, in an effort to better understand their mode of inhibiting FLuc. The assay described here was to determine the activity of the compounds in a FLuc assay that used an in-house formulation of detection reagent.
NCGC Assay Protocol Summary: Reagents: 300mM Tris-HCl, 300mM Trizma base, 300mM MgCl, 1% Triton-X100, 5mM DTT, 500uM Coenzyme A trilithium salt (Sigma #C3019),450uM ATP (Sigma #A7699), 1mM D-luciferin sodium salt monohydrate (Biosynth #L8240); 10nM P. pyralis luciferase (Sigma #L9506) Control compounds used were two known firefly luciferase inhibitors (3-(5-(3-chlorophenyl)-1,2,4-oxadiazol-3-yl)benzoic acid and 5-(2-fluorophenyl)-3-phenyl-1,2,4-oxadiazole), and DMSO. Assay Summary: Six microliters of buffer containing firefly luciferase (final concentrations: 50mM Tris acetate, 10nM P. pyralis luciferase) are dispensed into each well of a Greiner white, solid-bottom 1536-well format plate using a flying reagent dispenser (FRD). These assay plates were then treated with 23nL of compound or DMSO using a Kalypsys pin tool, which allows for delivery of a 12-point intraplate titration of each compound to the assay plate (quantitative HTS), with final compound concentrations ranging from approximately ~25uM to 0.1nM. Three microliters of 3X in-house detection reagent was then delivered by FRD to each well (final concentrations in assay: 300mM Tris-HCl, 300mM Trizma base, 300mM MgCl, 1% Triton-X100, 5mM DTT, 500uM Coenzyme A trilithium salt, 450uM ATP, 1mM D-luciferin sodium salt monohydrate). Luciferase activity was then measured using a ViewLux CCD imager (PerkinElmer), with an average exposure time of 2-30 seconds (2X binning, medium/high gain).

Chain of Luciferin 4-monooxygenase (Photinus pyralis) (P08659 whole entry, looked up): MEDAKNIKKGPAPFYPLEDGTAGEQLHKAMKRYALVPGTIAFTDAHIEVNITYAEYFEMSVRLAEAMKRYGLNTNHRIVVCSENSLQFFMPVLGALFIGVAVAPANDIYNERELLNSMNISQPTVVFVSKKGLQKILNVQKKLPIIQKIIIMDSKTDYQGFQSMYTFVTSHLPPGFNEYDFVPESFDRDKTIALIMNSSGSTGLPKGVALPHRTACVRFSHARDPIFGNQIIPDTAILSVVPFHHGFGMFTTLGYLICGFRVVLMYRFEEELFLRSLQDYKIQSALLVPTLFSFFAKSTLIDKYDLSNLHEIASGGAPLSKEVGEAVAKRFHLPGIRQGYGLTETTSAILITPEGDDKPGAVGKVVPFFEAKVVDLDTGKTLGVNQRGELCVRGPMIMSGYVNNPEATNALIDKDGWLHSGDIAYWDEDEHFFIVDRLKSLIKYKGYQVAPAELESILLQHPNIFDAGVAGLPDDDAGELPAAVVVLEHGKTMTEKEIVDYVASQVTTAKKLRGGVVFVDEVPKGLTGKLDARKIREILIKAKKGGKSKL

Row | SMILES | activity change, negative = inhibition | Potency
1 | Cc1cccc(C(=O)Nc2ccccc2C(=O)Nc2ccc(C(=O)O)cc2)c1 | -43.7% (inactive) | 
2 | O=C(Nc1ccccc1C(=O)O)c1cccc(NC(=O)c2ccco2)c1 | -15.2% (inactive) | 
3 | COc1ccc2nc(NC(=O)c3cccc(S(=O)(=O)N4CCOCC4)c3)sc2c1 | 16.6% (inactive) | 
4 | COc1ccc(-c2cccc(C(=O)Nc3cccc(C(=O)O)c3)c2)cc1 | -0.002% (inactive) | 
5 | COc1cc(OC)cc(C(=O)Nc2ccc(-c3nc4ccccc4s3)c(C)c2)c1 | -18.6% (inactive) | 
6 | O=C(Nc1ccc(-c2nc3ccccc3s2)cc1)C1=COCCO1 |  | 2.46 µM (active)
7 | Cc1ccc2nc(-c3ccc(N)cc3)sc2c1 |  | 4.91 µM (active)
8 | COc1ccc(C(=O)Nc2nc3ccc(OC)cc3s2)cc1 | -5.76% (inactive) | 
9 | COc1ccc(C(=O)Nc2cccc(C(=O)O)c2)cc1S(=O)(=O)N1CCCC1 | -14% (inactive) | 
10 | O=C(Nc1ccccc1C(=O)O)c1cccc(S(=O)(=O)N2CCCC2)c1 | -18.7% (inactive) | 
11 | CC(=O)Oc1ccc(C(=O)Nc2ccccc2C(=O)Nc2cccc(C(=O)O)c2)cc1 | -11.8% (inactive) | 
12 | O=C(O)c1cccc(NC(=O)c2cccc(S(=O)(=O)N3CCc4ccccc4C3)c2)c1 | -8.2% (inactive) | 
13 | COc1ccccc1C(=O)Nc1ccc(C(=O)Nc2ccccc2C(=O)O)cc1 | -5.34% (inactive) | 
14 | Nc1ccc2nc(-c3ccc(O)cc3)sc2c1 |  | 6.19 µM (active)
15 | COc1cccc(-c2nc3ccccc3s2)c1 |  | 7.79 µM (active)
16 | CCOc1ccc2nc(NC(=O)c3ccoc3C)sc2c1 |  | 4.91 µM (active)
17 | Cc1c(NC(=O)c2cc(-n3cnnc3)ccc2Cl)cccc1-c1nc2ccccc2s1 | -8.49% (inactive) | 
18 | O=C(O)c1cccc(NC(=O)c2ccccc2NC(=O)c2ccco2)c1 | -24.1% (inactive) | 
19 | CCOc1ccc(C(=O)Nc2ccccc2C(=O)O)cc1 |  | 6.94 µM (active)
20 | O=C(Nc1ccccc1C(=O)O)c1cccc(NC(=O)c2ccccc2Cl)c1 | -26.1% (inactive) | 

Row | SMILES | activity change, negative = inhibition | Potency
21 | COc1ccc(C(=O)Nc2ccccc2C(=O)Nc2ccccc2C(=O)O)cc1 | -25.8% (inactive) | 
22 | Cc1cccc(C(=O)Nc2ccc(-c3nc4ccccc4s3)cc2Cl)c1 | 8.15% (inactive) | 
23 | O=C(O)c1ccc(NC(=O)c2ccccc2NC(=O)c2ccccc2Br)cc1 | -14% (inactive) | 
24 | O=C(Cc1ccccc1)Nc1ccccc1C(=O)Nc1ccc(C(=O)O)cc1 | -19.1% (inactive) | 
25 | COc1cc(OC)cc(-c2nc3ccccc3s2)c1 | -24% (inactive) | 
26 | CC(=O)Nc1cccc(-c2nc3ccccc3s2)c1C | -10.4% (inactive) | 
27 | COc1ccc(Br)cc1C(=O)Nc1ccc(C(=O)O)cc1 | -16.9% (inactive) | 
28 | Cc1c(NC(=O)C(C)(C)C)cccc1-c1nc2ccccc2s1 | 2.61% (inactive) | 
29 | COc1ccc(-c2nc3ccccc3s2)cc1O |  | 2.46 µM (active)
30 | CC(C)(C)C(=O)Nc1ccc(-c2nc3ccccc3s2)cc1 |  | 0.0219 µM (active)
31 | Cc1ccc(S(=O)(=O)N2CCOCC2)cc1C(=O)Nc1ccccc1C(=O)O | -0.566% (inactive) | 
32 | O=C(Nc1ccccc1C(=O)O)c1ccccc1 | -24% (inactive) | 
33 | COc1ccc2nc(NC(=O)c3cccs3)sc2c1 | -2.15% (inactive) | 
34 | O=C(Nc1ccccc1C(=O)Nc1ccccc1C(=O)O)c1ccccc1 | -4.17% (inactive) | 
35 | Cc1ccc(C(=O)Nc2cccc(C(=O)O)c2)cc1S(=O)(=O)N1CCCCC1 | -17.8% (inactive) | 
36 | Cc1c(NC(=O)c2cccs2)cccc1-c1nc2ccccc2s1 | -9.6% (inactive) | 
37 | CCc1noc(C)c1C(=O)Nc1nc2ccc(OC)cc2s1 | -15.2% (inactive) | 
38 | Cc1ccc(S(=O)(=O)N2CCN(C(=O)c3ccccc3-c3nc4ccccc4s3)CC2)c(C)c1 | 15.4% (inactive) | 
39 | Cc1c(C)c2ccc(OCC(=O)Nc3ccccn3)c(C)c2oc1=O |  | 0.0874 µM (active)
40 | O=C(O)c1ccc(NC(=O)c2cc(S(=O)(=O)N3CCCCC3)c(Cl)cc2Cl)cc1 | -9.37% (inactive) | 
